Screens from PubChem.
This is a sample that favours compounds with a hit; in the whole collection about 9.9% have one here.
KB-3-1 tox: kills parental KB-3-1 adenocarcinoma cells; KB-3-1 viability, CellTiter-Glo ATP luminescence, 72 h; Potency, µM (titrated, usually from 46.1 µM), most hits filed as cytotoxic; 1.4% of 400,000 active; also: potency is read from the fitted curve at half-maximal effect; % is scaled to controls: 0 for no effect and ±100 for the full control effect; nearly all actives have a fitted effect of over 60% in size
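Cells are dispensed, compounds pinned in, plates held at 37 °C for 72 h, then CellTiter-Glo is added and luminescence read after 10 minutes. Cell line: parental KB-3-1 in phenol-red-free DMEM, 10% FBS.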
MCF10A rerep: DNA re-replication induction in MCF 10a cells | MCF 10A DNA re-replication, Hoechst nuclear intensity, 48 h | Potency, µM (doses to about 46.1 µM), without a hit: at the highest dose activity, positive = re-replication, usual class: activators | 2.9% of 350,000 active | AID 624296; also: potency is read from the fitted curve at half-maximal effect; % of control where 0% means no effect; nearly all actives have a fitted effect of over 50% in size
SW480 rereplic: inducers of DNA re-replication in SW480 colon cancer cells. SW480 DNA re-replication, Hoechst DNA content imaging, 48 h. 1.8% of 340,000 active. Potency, µM (series often up to 46.1 µM), without a hit: at the highest dose re-replication activation, most hits filed as activators. AID 624297; also: potency is read from the fitted curve at half-maximal effect; % of control where 0% means no effect; nearly all actives have a fitted effect of over 55% in size
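First, 250 cells per well were seeded. Next, compound or vehicle (23 nL) was pinned in, plates sat 48 hr at 37 C. Finally Hoechst was added for 40 min before fluorescence scanning.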
KB-V1 MDR tox: KB-V1 MDR subline cytotoxicity | AID 1347076 | KB-V1 MDR cells viability, CellTiter-Glo, 72 h | 3.4% of 400,000 active | Potency, µM (doses to about 46.1 µM), most hits filed as cytotoxic; also: potency is read from the fitted curve at half-maximal effect; % is scaled to controls: 0 for no effect and ±100 for the full control effect; nearly all actives have a fitted effect of over 60% in size
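Cytotoxicity via CellTiter-Glo luminescence after 72 h compound exposure at 37 degrees C. Cells: drug-selected KB-V1 line, DMEM phenol-red free plus 10% FBS. Compounds tested at multiple concentrations; normalized data fitted to concentration-effect curves.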
IL1B secr inh: blocks inflammasome-driven IL-1 beta release; 4.7% of 360,000 active; THP-1 LPS/ATP IL-1B secretion, AlphaLISA, 16 h; hits give low values; activity change, % at 57.5 µM; in the data active = activity change below about -50%; inconclusive = mostly about -30% to -49%; also: % is scaled to controls: 0 for no effect and ±100 for the full control effect
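THP-1 cells pretreated 1 hr with compounds (up to 57.5 uM final), then stimulated with LPS (250 ng/mL final) plus ATP (1.25 mM final); secreted IL-1B measured by AlphaLISA after 16 hr, decreased signal indicating inhibition.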
Numbers without * were called inactive; i = inactive; ? = inconclusive; nt = not tested or not shown. Unless noted, calls follow the shape of the dose curve; as a rule, active = well fitted curve in the direction sought with a large enough effect; inconclusive = small, poorly fitted or top-dose-only effect, or another doubt; inactive = no such curve, though single readings can be large; an effect the other way counts as inactive or inconclusive.

SMILES | KB-3-1 tox | MCF10A rerep | SW480 rereplic | KB-V1 MDR tox | IL1B secr inh
CC(C)CNC(=O)c1cccc(NC(=O)CSc2ccccc2)c1 | ? | 7.5% | -3.2% | i | 7.9
c1ccc(-n2nnc3c(N4CCOCC4)ncnc32)cc1 | ? | ? | -9.4% | 16.4µM* | 5.0
O=C(C[n+]1cc(-c2ccccc2)n2c1CCC2)OCc1ccccc1 | i | -9.7% | nt | i | -0.6
CCOc1ccccc1NC(=O)c1ccc(NC(=O)c2ccco2)cc1 | i | -2.8% | -9.0% | i | -58.2*
O=C(OCC(=O)N1CCCCC1)c1cc(=O)[nH]c2ccccc12 | i | -8.6% | -2.1% | i | 13.6
O=P(C(=S)Nc1ccccc1Cl)(c1ccccc1)c1ccccc1 | i | nt | nt | ? | 24.9
COc1c(Br)cc(Br)cc1/C=N/NC(=O)c1cccnc1 | 16.4µM* | ? | 4.4% | i | 43.9
COc1ccc2[nH]c(=O)c3c(c2c1)OC(C)(C)C=C3 | ? | ? | 3.1% | ? | -106.1*
COc1ccc(C(=O)Cn2c(=N)n(C)c3ccccc32)cc1 | i | 3.1% | -1.6% | i | -56.2*
N#CCC(=O)Nc1ccc(C(=O)OCC(=O)N2CCN(C(=O)c3ccco3)CC2)cc1 | i | -1.9% | -2.8% | i | 12.3
CC(C)c1nc2cc3ccccc3cc2[nH]1 | i | ? | 20.6% | i | -53.1*
CC(C)(C)C(O)(CC#CCN1CCCC1)c1ccccc1 (stereo not given) | i | ? | 0.2% | i | -14.8
COc1ccc(S(=O)(=O)Nc2cccc3c2O[C@H](CN(C)S(=O)(=O)c2ccc(F)cc2)[C@H](C)CN([C@H](C)CO)C3=O)cc1 | i | 11.5% | -8.0% | i | -2.0
CC1(C)CC(=O)C2=C(C1)OC1=C(C(=O)CC(C)(C)C1)C2c1ccc(O)c([N+](=O)[O-])c1 | i | -6.4% | 7.4% | i | 3.5
CN(Cc1ccccc1)CC(O)COc1ccc(CNCCc2cccnc2)cc1 (stereo not given) | i | 8.0% | 5.7% | i | 0.0
CCN(CC)C(=O)c1ccc2nc(-c3ccccc3)c(-c3ccccc3)nc2c1 | ? | 8.4% | 0.6% | 4.11µM* | -2.9
COCc1cc(C)n(CC(=O)NCc2ccccc2)c(=O)c1C#N | i | 1.3% | 18.4µM* | ? | 26.1
CN(C)c1ccc(N=Nc2ccccc2C(=O)OCC(=O)NC2CCCC2)cc1 | i | ? | 2.6% | ? | ?
Cc1cc(Sc2ncnc(N)c2[N+](=O)[O-])ncn1 | 4.61µM* | 2.91µM* | ? | ? | -100.0*
COCCN1C[C@@H](CO)O[C@@H](n2cnc3c(NCCO)ncnc32)C1 | i | nt | nt | i | 32.3
CC(=O)NC(CCc1ccc(Cl)c(Cl)c1)c1cccc(O)c(=O)c1 (stereo not given) | ? | nt | nt | 8.2µM* | 139.0
CC(=O)c1ccccc1NC(=O)CN1C(=O)CS/C1=C\c1nc(-c2ccc(C)cc2)cs1 | i | 3.9% | 2.8% | i | 9.0
CCOc1ccc(/C=C(\C#N)C(=O)Nc2sc3c(c2C(=O)OC)C(C(=O)OC)CC3)cc1OC (stereo not given) | i | nt | nt | i | nt
CCOc1ccc(S(=O)(=O)Nc2cccc(C(=O)NCCCn3ccnc3)c2)cc1 | i | 21.1% | -17.3% | ? | 0.0
CN(C)c1ccc(/C=C(/C(=O)c2ccc(Cl)cc2Cl)n2cncn2)cc1 | 23.1µM* | ? | 18.4µM* | 5.17µM* | -10.4
COc1ccc(CC(NC(C)=O)C(=O)NC2CCN(C(=O)C3CCCCC3)CC2)cc1OC (stereo not given) | i | 0.1% | 2.6% | i | 24.1
CCN=C1NN=C(c2c[nH]c3ccccc23)CS1 | i | 0.6% | 0.2% | i | -105.7*
C/C(=N/NC(=O)c1nnn(-c2nonc2N)c1-c1ccccc1)c1ccc2c(c1)OCO2 | i | -1.4% | -16.4% | i | -86.4*
